Among all 320,000 compounds or so, about 2,100 (0.66%) were called active. About 53% were inconclusive and are not listed. Calls follow the shape of the dose curve; as a rule, active = well fitted inhibition curve with a large enough effect in the signal ratio, with a control signal flat (not every such curve was filed as active); inconclusive = small, poorly fitted or top-dose-only effect, or effect the other way, or a change in a side signal; inactive = flat fitted curve, though single readings scatter; the % refers to the signal ratio. Many of the other results were omitted from the sample, so actives are more common in it than they were.
Assay: qHTS Assay for Lipid Storage Modulators in Drosophila S3 Cells;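 as to cell number change: cells counted by Cell Tracker Red CMTPX staining in the red channel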; as to lipid storage change, negative = inhibition: % is scaled to controls: 0 for no effect and ±100 for the full control effect
Conditions: BODIPY lipid droplet fluorescence, 18-24 h, cells fed with added oleic acid; cell number change: measured here: cell count max response; series mostly up to 46.1 µM; lipid storage change, negative = inhibition: at the top concentration
In short: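 Laser-scanning cytometry quantifies lipid droplet accumulation (500–530 nm total intensity; droplet/cell object ratio) in oleic acid-fed (400 uM added) Drosophila S3 cells treated with a concentration series. 20 uM Triacsin C defined 100% inhibition.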
Potency is read from the fitted curve at half-maximal effect.

SMILES | lipid storage change, negative = inhibition | cell number change [%] | Potency | outcome
CCN(CC)CC(=O)N1c2ccccc2Oc2c(c(=O)n(C)c(=O)n2C)C1c1cccc([N+](=O)[O-])c1 (stereo unspecified) | 9.31% (inactive) | 16 |  | 
O=C(Nc1ccccc1N1CCCCC1)c1ccc(-c2ccc(Cl)cc2)o1 |  | 1.36 | 14.6 µM (active) | 
COc1ccc(NC(=O)c2cccs2)cc1 | 0.392% (inactive) | -1.91 |  | 
Cc1cccc(N(Cc2cc(=O)[nH]c3ccccc23)C(=O)CCl)c1 |  | -1.53 | 20.6 µM (active) | 
CCCCC(CCC(=O)O)(C(=O)OCC)c1csc(Nc2ccccc2)n1 (stereo unspecified) | 9.89% (inactive) | 0.537 |  | 
O=C(O)COc1c(-c2ccc(Cl)cc2)oc2ccccc2c1=O | -2.1% (inactive) | 7.07 |  | 
COc1ccccc1OCC(=O)Nc1ccc(NC(=O)COc2ccccc2OC)cc1 | -14.2% (inactive) | -9.29 |  | 
CC(=O)N1CCC(N2CCN(c3ccccc3F)CC2)CC1 | -6.18% (inactive) | -0.227 |  | 
COc1ccc(S(=O)(=O)N2CCCCCC2)cc1C(=O)Nc1ccc(C)cn1 |  |  |  | inactive
Cc1cccc2c1N(CCCOc1ccccc1)C(=O)C2=O | -12.5% (inactive) | 4.6 |  | 
O=C(NC1CCCCC1)C(c1ccc(F)cc1)N(Cc1ccco1)C(=O)CN1C(=O)c2ccccc2S1(=O)=O (stereo unspecified) | -10.1% (inactive) | 11.1 |  | 
Cc1cc(=O)n2nc(N3CCC(C(=O)N4CCN(c5ccccc5)CC4)CC3)sc2n1 | -24.2% (inactive) |  |  | 
COc1ccc2oc(C(=O)OC(C)C(=O)Nc3ccc(N4CCOCC4)cc3)c(C)c2c1 (stereo unspecified) |  | -30.5 | 7.31 µM (active) | 
Cc1ccccc1CS(=O)(=O)CCC(=O)NCc1ccccn1 | -5.48% (inactive) | -19.8 |  | 
O=C(NCc1ccc2c(c1)OCO2)C1CCCN(S(=O)(=O)c2cccnc2)C1 (stereo unspecified) | 10.6% (inactive) | 9.61 |  | 
COCCN(C(=O)c1ccccc1F)c1nnc(-c2ccc(OC)cc2)s1 |  | -15.3 | 18.4 µM (active) | 
COc1ccc(OC2C(=O)N(Cc3ccc(F)cc3)C2c2ccc(OC)c(OC)c2)cc1 (stereo unspecified) | 0.24% (inactive) |  |  | 
Cc1ccccc1-n1c(Cn2c(=O)sc3ccccc32)nnc1SCC(=O)N1CCOCC1 | -10.7% (inactive) | -4.41 |  | 
O=C(CCCN1C(=O)c2ccccc2C1=O)Nc1ccc(Br)cn1 | -25.9% (inactive) | 16.2 |  | 
COc1ccc(CN2CC(=O)N(c3ccc(C)cc3C)C2=S)cc1OC |  | 8.06 |  | inactive
COC(CNC(=O)c1cc(S(=O)(=O)N2CCc3ccccc32)ccc1F)OC |  |  |  | inactive
CN(C(=O)C1CCOC1)c1nnc(-c2cnccn2)s1 (stereo unspecified) | -5.36% [at 9.22 µM] (inactive) | 10.4 |  | 

SMILES | lipid storage change, negative = inhibition | cell number change [%] | Potency | outcome
O=C(NCCCN=C1NS(=O)(=O)c2ccccc21)c1ccc(S(=O)(=O)N2CCCCC2)cc1 |  | -7.55 | 8.2 µM (active) | 
CCOC(=O)CS(=O)(=O)c1ccccc1 | -0.796% (inactive) | 1.52 |  | 
CC(C)(C)NC(=O)CN(C(=O)C(=O)Nc1ccc2c(c1)OCCO2)C(C)(C)C | -0.996% (inactive) | -1.34 |  | 
CN(CCOc1ccc(F)cc1)Cc1ccccc1 | 11.2% (inactive) | 11.7 |  | 
CC(CNC(=O)CCC(=O)N1CCOc2ccc(Cl)cc21)c1ccccc1 (stereo unspecified) |  | -20.2 | 0.92 µM (active) | 
COc1ccc(N(CC(=O)Nc2ccc(C)c(C)c2)S(=O)(=O)c2c(C)n[nH]c2C)cc1 |  | 4.08 |  | inactive
CCOc1cccc(CN2CCC(Oc3ccc(C(=O)NCc4ccccn4)cc3)CC2)c1 |  |  |  | inactive
O=C1/C(=C\c2ccccc2)CCc2c1[nH]c1ccccc21 |  |  |  | inactive
OCCN(Cc1ccccc1)Cc1cccc(F)c1 | 4.72% (inactive) | -7.51 |  | 
O=S(=O)(NCC(c1ccco1)N1CCN(c2ccccc2F)CC1)c1ccc2c(c1)OCCO2 (stereo unspecified) |  |  | 23.1 µM (active) | 
Cc1ccc(NC(=O)CCC(=O)OCCCC(F)(F)C(F)(F)F)cc1 | -0.336% (inactive) | -12.9 |  | 
COc1ccc(NC(=O)CSc2nc3scc(C)c3c(=O)[nH]2)cc1 | 19.3% (inactive) | 11.6 |  | 
Cc1nc(-c2ccc(S(=O)(=O)N3CCOCC3)cc2)cs1 | 4.04% (inactive) |  |  | 
CC(C)=CC(=O)O[C@@H]1Cc2cc3ccc(=O)oc3cc2OC1(C)C | 13.2% (inactive) | -1.68 |  | 
Clc1ccc(-n2ncc3c(NCc4cccnc4)ncnc32)cc1Cl |  | -22.6 | 13 µM (active) | 
O=C(NCC1CCCO1)c1ccc(NC(=O)c2ccc([N+](=O)[O-])cc2)cc1 (stereo unspecified) | 5.72% (inactive) | 13.2 |  | 
C1CCC(OCCN2CCN(CCOC3CCCCC3)CC2)CC1 |  | 6 | 25.9 µM (active) | 
COc1ccccc1NC(=O)C(C)OC(=O)CCCN=C1NS(=O)(=O)c2ccccc21 (stereo unspecified) |  |  |  | inactive
Cn1c2ccccc2c(=O)c2cc(C#Cc3ccccn3)ccc21 |  | -13.6 |  | inactive
CCC(NS(=O)(=O)c1cccs1)c1ccc(C)cc1 (stereo unspecified) |  | 13.3 | 0.164 µM (active) | 
COc1ccc(Cl)cc1NC(=O)CN(C)CC(=O)N1CC(=O)Nc2ccccc21 |  | -5.42 | 1.3 µM (active) | 
Cc1cc(NC(=O)COc2ccc3oc4ccccc4c3c2)no1 | 15.7% (inactive) | -12.8 |  | 

SMILES | lipid storage change, negative = inhibition | cell number change [%] | Potency | outcome
COc1ccccc1OCC(=O)Nc1ccc(Cl)cc1 | -1.36% (inactive) | -13.6 |  | 
O=C(CCCO)c1ccc2c(c1)OCCO2 |  | -5.61 | 18.4 µM (active) | 
CN(C)CCCNC(=O)C1CCNCC1 |  | -14.6 |  | inactive
NC(=O)c1cc(S(=O)(=O)N2CCN(c3cccc(Cl)c3)CC2)cs1 |  | 14.3 |  | inactive
O=C(OCc1cc(Cl)ccc1OC(F)F)c1cc(S(=O)(=O)O)ccc1O |  | -6.52 | 1.64 µM (active) | 
CCCSc1nnc(CNS(=O)(=O)c2ccc(C)cc2)n1C | 2.69% (inactive) | -0.463 |  | 
Cc1cccc(C(=O)N/N=C/c2ccncc2)c1 | 3.87% (inactive) | -0.828 |  | 
CC(Oc1ccc(Br)cc1)C(=O)Nc1ccc(N2CCOCC2)cc1N1CCOCC1 (stereo unspecified) | 8.89% (inactive) | -0.694 |  | 
Cc1cc(C)cc(C(=O)Nc2cc3c4c(c2)CC(=O)N4CCC3)c1 | -15.8% [at 0.0737 µM] (inactive) | -11.8 |  | 
CCOCCCN1CN(S(=O)(=O)c2ccc(Cl)cc2)c2nc3ccccc3nc21 | 14.5% (inactive) | -11.9 |  | 
CCOC(=O)c1c(NC(=O)c2ccc(C)cc2)sc2c1CC(C)(C)NC2(C)C | -18.8% (inactive) | -1.96 |  | 
Cc1cc(=S)cc(C)n1CCCO | 0.297% (inactive) | -15.3 |  | 
Cc1ccc(Nc2cc(C)nc(-c3ccccc3)n2)cc1 |  |  |  | inactive
CC(C)C[C@H](NC(=O)c1nc[nH]c1C(=O)N(C)Cc1ccccc1)C(=O)OC(C)(C)C | -12.5% (inactive) | -15.1 |  | 
COc1cc(S(=O)(=O)NCc2ccccc2)ccc1Br | -0.0691% (inactive) | 5.28 |  | 
COCCCNC(=O)/C=C1\Sc2ccccc2N(Cc2ccccc2F)C1=O | 0.378% (inactive) | 12.6 |  | 
CC(Oc1ccc2c(-c3ccccc3)cc(=O)oc2c1)C(=O)NCC1CCC(C(=O)O)CC1 (stereo unspecified) |  |  |  | inactive
COc1ccc(N(C(=O)CNC(=O)c2ccco2)C(C(=O)NCC2CCCO2)c2ccccc2)cc1OC (stereo unspecified) |  | 7.66 |  | inactive
O=C(O)c1ccc(/C=N/Nc2ncc(C(F)(F)F)cc2Cl)cc1 | -8.43% (inactive) | 0.452 |  | 
Cc1ccccc1OC(C)C(=O)N1CCC(Cc2ccccc2)CC1 (stereo unspecified) | -2.98% (inactive) | 12.1 |  | 
Cc1ccc(NC(=O)C(=O)NCCc2c[nH]c3ccccc23)cc1C | 3.29% [at 9.22 µM] (inactive) | 15 |  | 
CC(=O)c1c(C)[nH]c(C(=O)Nc2ccc3c(c2)OCCO3)c1C | 13.6% (inactive) | -13.3 |  | 

SMILES | lipid storage change, negative = inhibition | cell number change [%] | Potency | outcome
COC(=O)COc1ccc(S(=O)(=O)Nc2ccc(C(N)=O)cc2)cc1 | -14.2% (inactive) | 10.2 |  | 
CCCCn1nc2cc(C(=O)NCc3ccc(OC)cc3)ccc2c1OCC | -10.4% (inactive) | -2.9 |  | 
CC(C)(Oc1ccc(CCNC(=O)c2ccc(-c3ccccc3)o2)cc1)C(=O)O | -18.4% (inactive) | 7.48 |  | 
CS(=O)(=O)c1cccc(C(=O)NCc2ccccc2)c1 |  |  |  | inactive
COc1ccc2nc(NNC(=O)c3cc(=O)c4ccccc4o3)sc2c1 |  | 1.29 | 5.17 µM (active) | 
O=C(NS(=O)(=O)Oc1cccc(Cl)c1Cl)OC[C@@H]1CCCN2CCCCC12 (stereo partly specified) |  | -10.2 |  | inactive
C=CCn1c(C)c(C(C)=O)c(N2CCN(c3ccccc3)CC2)nc1=S | 4.46% (inactive) | -14.3 |  | 
Nc1c(C(=O)NCC2CCCO2)sc2nc3c(c(-c4ccco4)c12)CC/C3=C\c1ccco1 (stereo unspecified) |  | 3.45 | 8.2 µM (active) | 
CC1(C)C(C=C(Cl)Cl)C1C(=O)N(Cc1ccccc1Cl)C1CCS(=O)(=O)C1 (stereo unspecified) |  | -19.9 |  | inactive
CCCCNC(=O)CCn1c(=O)c2cccn2c2ccc(F)cc21 | -5.76% (inactive) | -8.11 |  | 
CCCCn1nc2cc(C(=O)N[C@H](C)C3CCCCC3)ccc2c1OCC | -0.499% (inactive) | -12 |  | 
CCCC[N+](CC#CCO)(CC#Cc1ccccc1)CCCC | 11.3% (inactive) | 24.4 |  | 
Cc1cc(C(=O)N2CCc3c([nH]c4ccccc34)C2c2cccc(Cl)c2)nn1C (stereo unspecified) |  | -10.9 |  | inactive
Cc1ccc2c(c1)N(S(=O)(=O)c1ccc3c(c1)NC(=O)CC(=O)N3)CCO2 | -11.8% (inactive) | 15 |  | 
COC(=O)c1c(NC(=O)CN2CCCC(C)C2)c2c(C)cccc2n1C (stereo unspecified) |  | -24.5 | 3.26 µM (active) | 
CC1=C(C(=O)OC(C)C)C(c2ccccc2)NC(=O)N1C (stereo unspecified) |  |  |  | inactive
CCCCCCN1C2=NCCCN2c2ccccc21 | 0.312% (inactive) | -6.55 |  | 
CSc1ccc(S(=O)(=O)NC2CCCCC2)cc1 |  | 26.8 | 23.1 µM (active) | 
CC(Sc1nccn1C)C(=O)Nc1ccc(C(N)=O)cc1 (stereo unspecified) | -16.1% [at 0.0737 µM] (inactive) | 24.6 |  | 
O=C1/C(=C\c2cccs2)Sc2ccc3ccccc3c21 |  | -14.8 | 16.4 µM (active) | 
Cc1ccc(N=c2sc(C)c(C)n2C)cc1 | 24.7% (inactive) | -18.9 |  | 
